Source: PubChem BioAssay
This is a sample that favours compounds with a hit; in the whole collection about 4.7% have one here.
D1 antagonist = blocks dopamine activation of the human D1 receptor. 3.2% of 360,000 active. activity change, negative = inhibition, % at 10 µM. HEK293 TREx D1 cells, calcium flux, dopamine EC80; hits give low values; in the data active = activity change below about -30%; note: % is set by controls: 0 for no effect and ±100 for the full control effect
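Antagonism measured as reduced calcium response to an EC80 dopamine addition following 180 s compound pre-read; cells were inducible HEK293 Trex D1 plated overnight at 30 C, read kinetically at 1 cycle/sec.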
TRHR PAM = allosterically enhances the human TRH receptor; TRHR cells, fluo-8 calcium fluorescence, EC20 TRH enhancement; 0.66% of 360,000 active; enhancement, % at 2 µM; in the data active = enhancement above about 30%; note: 0% is about no effect
Target sequence (P34981 whole entry, looked up): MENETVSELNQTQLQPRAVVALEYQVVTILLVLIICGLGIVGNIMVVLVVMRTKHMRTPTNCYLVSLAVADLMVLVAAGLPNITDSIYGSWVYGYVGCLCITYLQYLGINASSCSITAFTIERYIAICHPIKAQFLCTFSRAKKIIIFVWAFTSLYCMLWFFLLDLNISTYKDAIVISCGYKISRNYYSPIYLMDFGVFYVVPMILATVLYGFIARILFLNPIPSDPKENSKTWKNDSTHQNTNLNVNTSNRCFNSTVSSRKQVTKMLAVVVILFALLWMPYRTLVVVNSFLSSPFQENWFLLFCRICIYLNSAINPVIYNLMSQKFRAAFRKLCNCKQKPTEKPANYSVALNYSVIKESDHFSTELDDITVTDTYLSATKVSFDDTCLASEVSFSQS
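TRHR-expressing cells loaded with fluo-8 calcium dye were read kinetically (ex 480/em 530) during compound addition, then stimulated with an EC20 of TRH (10 nM final). Enhancement of the Gq-mediated intracellular calcium response was scored.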
D1 potentiator = potentiators of human D1 dopamine receptor. P21728. HEK293 TREx D1 cells, calcium flux, dopamine EC20 potentiation. potentiation, % at 10 µM. 0.036% of 360,000 active. AID 504651; in the data active = potentiation above about 30%; note: 0% is about no effect
D1 ag = agonists of human D1 dopamine receptor; P21728; HEK293 T-REx D1 cells, calcium flux, agonist mode; activation, % at 2 µM; 1% of 360,000 active; note: 0% is about no effect
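Agonism was scored from calcium flux recorded over 180 s (1 read/s) after pintool compound addition, following a 10-cycle baseline. Cells were inducible force-coupled HEK293 TREx D1, plated overnight at 30 C and loaded with no-wash calcium dye.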
TRHR agonist = agonists of human TRH receptor; P34981; TRHR cells, calcium flux fluo-8, FDSS agonist mode; activation, % at 2 µM; 0.18% of 360,000 active; note: 0% is about no effect
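Steps: seed TRHR cells overnight; add fluo-8 no-wash Ca dye, RT 30 min–1.5 h; record 10 s baseline; pin-transfer compounds; monitor fluorescence 1 cycle/s for the agonist window. Calcium increases flag candidate agonists.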
* = called active by the depositor; / = no result given. Cut-off read from the data, not from the text of the source, unless noted: active = activation above about 30%; inactive = the rest.

SMILES	D1 antagonist	TRHR PAM	D1 potentiator	D1 ag	TRHR agonist
Cc1cccc(-n2c(C)nc3cc(C(=O)NCCC4=CCCCC4)ccc32)c1	1	-1	0	0	0
O=C(NCCC1=CCCCC1)c1ccc2c(c1)N(Cc1ccc(F)cc1)C(=O)c1ccccc1S2(=O)=O	-3	-8	-2	3	1
O=C(CCN1C(=O)C2C3C=CC(C4CC34)C2C1=O)Oc1ccc(Br)cc1 (stereo not given)	-62*	-2	-10	2	0
CCCc1ccc(S(=O)(=O)NCCc2ccncc2)cc1	-25	0	-7	8	0
Cc1ccc2c(=O)cc(C(=O)Nc3c(C)cccc3C)oc2c1	-32*	2	-3	-2	-1
CC(=O)Oc1ccccc1-n1c(C)nc(=O)c(-c2ccccc2)c1C	-39*	-4	-6	1	0
Cc1ccc(N2CC(NC(=O)C(=O)c3c(C)[nH]c4ccccc34)CC2=O)cc1C (stereo not given)	4	-7	0	5	1
CC1CCCC(NC(=O)CN2CCN(S(=O)(=O)c3cccs3)CC2)C1C (stereo not given)	-42*	-8	-11	2	0
O=c1oc2ccccc2c(Nc2ccc(Cl)cc2)c1[N+](=O)[O-]	-4	10	-11	33*	0
Oc1c(CN2CCN(c3ccccc3)CC2)cc(Br)c2cccnc12	-87*	16	-3	0	1
CN(C)CCN(C(=O)C1CCN(S(=O)(=O)c2cccs2)CC1)c1nc2ccc(F)cc2s1	27	1	-4	5	0
Cc1ccc(C[C@H](C(=O)O)N2C(=O)c3ccc(C(=O)O)cc3C2=O)c(C)c1	6	9	-7	2	1
Cc1ccc2oc(=O)n(CCCOc3ccccc3)c2c1	-13	-3	-2	1	-2
O=C(N/N=C/c1ccc([N+](=O)[O-])o1)C(=O)Nc1ccc(C(=O)O)cc1	-3	12	5	2	1
CCc1ccc(NC(=O)CN2C(=O)CSc3ccc(S(=O)(=O)N(C)C)cc32)cc1	8	4	4	2	1
O=C(COc1ccccc1)NC1CC(=O)N(c2ccc3c(c2)OCCO3)C1 (stereo not given)	/	-2	-1	1	0
Cc1csc2ncc(C(=O)NCc3ccccc3Cl)c(=O)n12	-34*	-4	-4	1	0
CCCCN(C)CCNC(=O)C1CCN(c2nc3ccc(CC)cc3s2)CC1	-55*	7	1	65*	3
COc1cc(CN(CCN(C)C)Cc2ccccc2)ccc1OCc1ccccc1	-76*	7	-17	25	1
COc1ccc(-c2noc(-c3cccnc3N3CCN(c4ccc(OC)cc4)CC3)n2)cc1	5	-2	-1	1	0
CC1Cc2nc(SCC(=O)N3CCOCC3)n(C)c(=O)c2S1 (stereo not given)	2	-1	-2	3	0
FC(F)(F)c1cc(C(F)(F)F)c2ccc(N3CCOCC3)nc2n1	-2	9	-6	0	-1
COc1ccc(CNC(=O)CN(c2ccc(C(C)C)cc2)S(=O)(=O)c2c(C)noc2C)cc1	-16	-11	2	14	1
CSc1ccc(CN(C)C(=O)c2cccc(S(=O)(=O)NCc3ccccc3)c2)cc1	-33*	-6	-11	16	0
CCOC(=O)c1[nH]c(C)c(CCC(=O)Nc2ccc(C)cc2Cl)c1C	4	3	-1	3	-1
SMILES	D1 antagonist	TRHR PAM	D1 potentiator	D1 ag	TRHR agonist
CCOC1=C/C(=C/c2c(N)n3nc(S(=O)(=O)CC)sc3nc2=O)C=CC1=O	-13	0	2	28	33*
CN(C(=O)Cn1cc(S(=O)(=O)N2CCN(c3ccccc3F)CC2)c2ccccc2c1=O)c1ccc(Cl)cc1	-24	-4	-4	4	1
CCCn1c(=O)c(C(=O)OCC)c(O)c2cc(Br)ccc21	2	32*	11	-3	0
N#C/C(=C\c1cc(Br)c(O)c(Br)c1)c1nc2ccccc2c(=O)[nH]1	13	20	12	171*	78*
O=[N+]([O-])c1ccc(Nc2ccc(Cl)cc2)nc1	6	4	1	2	0
CC(C)(C)n1ncc2c(=O)n(CC(=O)N3CCCC3)cnc21	4	3	-2	7	1
